# From the supplement of paper PMC6555819
# Columns and labels:
# Assay in all cases: PBM binding z-score (relative to random genomic background probes); higher = stronger binding; sequences stand for … in GC…GCGATTGACAGCGTAGAATGAAGG
# [1] = test system: FXR:RXRa (NR concentration 270 nM, RXRa partner concentration 90 nM)
# Method in brief: (§1)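 Antibodies against each partner of ligand-free nuclear receptor dimers (one per run) detected binding on custom Agilent 4×180K protein-binding microarrays after 1 h incubation. The double-stranded probes had 34-nt variable regions carrying direct-repeat seeds, single-nucleotide variants, half-site ablations and random human genomic background sequences. Binding z-scores, from regression-normalized fluorescence, use the random background probes as reference.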
# [2] = test system: LXRa:RXRa (NR concentration 270 nM, RXRa partner concentration 90 nM)
# Method in brief: as §1
# [3] = test system: LXRa homodimer (NR concentration 270 nM)
# Method in brief: as §1
# [4] = test system: LXRb:RXRa (NR concentration 270 nM, RXRa partner concentration 90 nM)
# Method in brief: as §1
# [5] = test system: LXRb homodimer (NR concentration 270 nM)
# Method in brief: as §1
# [6] = test system: PPARa:RXRa (NR concentration 270 nM, RXRa partner concentration 90 nM)
# Method in brief: as §1
# [7] = test system: PPARg:RXRa (NR concentration 180 nM, RXRa partner concentration 90 nM)
# Method in brief: as §1
# [8] = test system: PPARg:RXRa 270nM:90nM, anti-RXR (NR concentration 270 nM, RXRa partner concentration 90 nM)
# Method in brief: as §1
# [9] = test system: PPARg:RXRa 30nM:10nM, anti-RXR (NR concentration 30 nM, RXRa partner concentration 10 nM)
# Method in brief: as §1
# [10] = test system: PPARg:RXRa 90nM:30nM, anti-RXR (NR concentration 90 nM, RXRa partner concentration 30 nM)
# Method in brief: as §1
# [11] = test system: PPARg:RXRa DBDmut IVT, anti-RXR (DBD mutation: RXRa K156A/R161A, NR concentration 270 nM, RXRa partner concentration 90 nM)
# Method in brief: as §1
# [12] = test system: PPARg:RXRa IVT, anti-PPARg (NR concentration 270 nM, RXRa partner concentration 90 nM)
# Method in brief: as §1
# [13] = test system: PPARg DBDmut:RXRa IVT, anti-PPARg (DBD mutation: PPARg1 K132A/R137A, NR concentration 270 nM, RXRa partner concentration 90 nM)
# Method in brief: as §1
# [14] = test system: PPARg DBDmut IVT, anti-PPARg (DBD mutation: PPARg1 K132A/R137A, NR concentration 270 nM)
# Method in brief: as §1
# [15] = test system: PPARg homodimer (NR concentration 180 nM)
# Method in brief: as §1
# [16] = test system: PXR:RXRa (NR concentration 270 nM, RXRa partner concentration 90 nM)
# Method in brief: as §1
# [17] = test system: PXR homodimer (NR concentration 270 nM)
# Method in brief: as §1
# [18] = test system: RARa:RXR (NR concentration 270 nM, RXRa partner concentration 90 nM)
# Method in brief: as §1
# [19] = test system: RARa homodimer (NR concentration 270 nM)
# Method in brief: as §1
# [20] = test system: RARb:RXRa (NR concentration 270 nM, RXRa partner concentration 90 nM)
# Method in brief: as §1
Sequence,PBM binding z-score [1],PBM binding z-score [2],PBM binding z-score [3],PBM binding z-score [4],PBM binding z-score [5],PBM binding z-score [6],PBM binding z-score [7],PBM binding z-score [8],PBM binding z-score [9],PBM binding z-score [10],PBM binding z-score [11],PBM binding z-score [12],PBM binding z-score [13],PBM binding z-score [14],PBM binding z-score [15],PBM binding z-score [16],PBM binding z-score [17],PBM binding z-score [18],PBM binding z-score [19],PBM binding z-score [20]
ATATGTAGGTTAGATGGGGTCATTCAGACTAGGC,4.98,5.67,3.54,4.97,1.56,5.11,5.98,5.22,2.6,4.55,6.56,6.05,2.97,2.15,2.79,6.56,4.01,6.01,1.98,2.93
ATATGTAGGTTAGCTGGGGACATTCAGACTAGGC,1.86,1.8,0.679,1.14,0.544,2.64,3.46,2.89,1.12,2.16,6.96,6.07,2.18,1.88,1.9,2.92,0.356,1.71,1.2,1.22
GCTTGTAGATCAAGGTCAAGAAAGACTAAGCTAA,3.17,3.25,0.618,3.02,0.0549,3.91,1.86,3.04,0.697,2.12,2.14,2.87,0.431,-0.296,1.34,2.63,0.449,3.08,0.173,3.5
TCTTGTAGATCAAGCAGGTTAAGAGAGCCTGAGT,0.126,0.03,-0.729,0.145,-0.665,0.53,-0.372,0.87,2.06,1.55,1.44,0.423,-0.603,-0.0222,-0.58,0.103,-0.227,-0.116,-0.124,0.0485
TCATATTGGTAATACAGGTGAAAGTCGGCATCTA,1.28,1.16,0.763,1.2,0.359,1.79,1.09,2.7,3.88,3.11,2.7,1.89,0.751,1.85,1.69,0.947,0.763,1.09,1.43,0.496
ACAGAGAGGTGAGTGAAGGTAACTCAGCTGGACG,0.855,0.573,-0.279,0.265,0.454,1.26,0.736,0.54,-0.194,0.056,1.71,1.65,0.674,-0.716,0.508,0.337,0.0847,0.565,0.175,1.48
AGAATGAGGTTATAGGTAGATCAGGGAAGAAAGT,2.06,2.1,0.425,1.89,0.41,3.67,4.23,4.73,3.33,4.47,2.86,2.76,1.2,1.03,1.63,1.52,1.49,1.93,1.46,1.72
CATACAGGGTCAGCTAGGCAAGAGTAGGGACGGC,4.09,2.76,-0.331,1.96,0.0161,4.34,3.37,3.02,0.458,1.77,0.883,2.27,0.128,0.564,1.62,1.97,-0.336,2.62,0.47,3.91
CCTATTGGGCCAAGGTCATTGATCAGTCAAAGCA,3.16,2.92,0.821,2.85,-0.34,3.83,2.79,3.83,1.37,3.21,1.98,2.52,-0.54,0.103,2.09,3.72,1.21,3.94,0.101,3.33
ATATGTAGGTTAAGGGTCATACAGGTTGGTTCGC,4.79,4.61,2.43,4.61,1.28,6.57,12.1,10.2,9.63,12.5,7.57,7.96,4.09,2.15,4.5,5.37,1.88,6.2,2.6,3.76
CCTAGCAGGCCAATCTTGGTCACTCAAGGCTTGA,-0.234,-0.221,-0.7,-0.577,-0.715,-0.114,-0.277,-0.609,-0.894,-0.992,1.37,0.831,-0.756,-1.03,-0.618,-0.565,-0.712,-0.332,-1.07,0.275
CCTGCTAGCTCAATGGTCAGCTAAAGCAGCTCGC,-0.674,-0.624,-0.571,-0.457,-0.691,-0.408,-0.805,-0.234,-0.854,-0.539,-0.172,-0.705,-1.42,-1.42,-0.534,-0.568,-0.761,-0.44,-0.89,0.0479
GTACCAAGGTGAATAGGTCGTTCATGAGTAGGCG,0.8,1.02,0.137,0.601,-0.594,2.17,1.4,1.69,0.0443,0.958,1.96,2.71,0.421,-1.06,0.765,0.908,-0.0414,1.62,-0.236,2.12
GCGACTGGGGCATCAGCAGGTTACAATAACTTAA,-0.294,-0.143,-0.328,0.834,-0.691,1.24,1.02,0.768,-0.192,0.171,3.24,3.27,-0.414,-0.53,0.365,0.0826,-0.126,0.651,-0.54,0.753
GAAACGAGGGCATTCGAGTTGATAGCATGGCGAT,1.71,2.15,-0.383,0.442,-0.542,2.05,1.35,1.32,0.0683,0.829,4.26,3.42,0.513,0.0284,-0.429,3.68,1.26,0.561,0.0115,1.85
CGAACTAGGTCAAGAGGTCAAAGTCCGCTTCCCG,7.13,6.37,6.49,5.6,1.59,6.58,10.1,7.94,7.44,8.35,8.26,8.1,0.974,-0.335,5.23,6.23,3.31,7.7,2.18,5.48
GCTTGCAGGCCATTTGGGTCACTCAATGACGGGC,0.139,0.261,-0.325,0.146,-0.138,1.74,0.845,0.922,0.00542,0.391,3.07,3.01,-0.212,-0.514,0.237,0.662,0.0952,1.09,-0.792,1.76
TAGCCTAGGTCAATCAGGGGCCAGTATAGAAAGC,3.77,2.77,0.313,2.59,0.0516,3.34,2.24,2.28,0.674,1.76,1.74,2.75,-0.205,0.00211,1.32,2.04,-0.411,3.2,-0.673,3.89
